We go through 8 compounds from PubChem BioAssay (NCI).

Holding throughout (experiment): NCI-60 one-dose screen, 48 h (100 = growth as untreated, 0 = no growth, -100 = all killed)
Common to all, as to conditions: 10 µM unless noted

In assay [1] the test system is SR leukemia.
Assay [2] has as its system RPMI-8226 leukemia.
The subject of assay [3] is OVCAR-8 ovarian.
The test system of assay [4] is OVCAR-5 ovarian.
In assay [5] the test system is OVCAR-4 ovarian.
Assay [6] concerns SK-OV-3 ovarian.
For assay [7], the system named is IGROV1 ovarian.
Assay [8] concerns OVCAR-3 ovarian.
For assay [9], the system named is HS 578T breast.
In assay [10] the test system is NCI/ADR-RES ovarian.
The test system of assay [11] is T-47D breast.
In assay [12] the test system is BT-549 breast.
The subject of assay [13] is MDA-MB-435 melanoma.
Assay [14] deals with SW-620 colon.
In assay [15] the test system is MCF7 breast.
For assay [16], the system named is HCT-116 colon.
The test system of assay [17] is HCC-2998 colon.
The test system of assay [18] is KM12 colon.

This is part of a sample that, as a whole, favours compounds with a hit. Of some 83,000 tested, about 20% had one in any assay.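 Treatment: one concentration, 48 hours, 96-well format. Scoring: percent growth, with anything below 10 considered active.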 Values without a mark were called inactive. Activity calls are given as the source filed them.

In the case of `N=c1c2c(=N)n3c(nc2nc2n1-c1ccccc1Sc1ccccc1-2)sc1cc(Cl)ccc13`, the growth in [1] is 25.9%; in assay [2], 14.5%; in assay [3] it was 26.5%; in assay [4], 92.2%; in [5], 8.65% (active); in assay [6], 49.6%. For the same compound, the growth is 38.7% in assay [7]; 7.88% (active) in [8]; 32% in assay [9]; 30.1% in [10]; 6.16% (active) in assay [11]; 42.2% in assay [12]. The growth in assay [13] was 21.1%; in assay [14], 32.4%; in assay [15] it was -2.03% (active); in [16] it was 10.7%; in [17] it was -18.6% (active); in assay [18] it was 19.9%.

For `CCOC(=O)N1CCN(S(=O)(=O)c2oc(-c3ccc(Cl)cc3)nc2C#N)CC1`, the growth is 4.64% (active) in assay [1]; 67.3% in [2]; 70.8% in assay [3]; 106% in [4]; 103% in [5]; 102% in [6]. For the same compound, the growth in assay [7] was 87.9%; in assay [8], 32.2%; in [9], 102%; in [10], 102%; in [11], 65.4%; in [12], 92.2%. Besides, the growth was 98.6% in [13]; -49% (active) in assay [14]; 62.2% in [15]; 14.1% in assay [16]; 104% in assay [17]; 108% in assay [18].

Take `CC1O[C@@H]2C[C@@](O)([C@H]1O)n1c3ccccc3c3c4c(c5c6ccccc6n2c5c31)C(=O)NC4=O` (some centres undefined): the growth in [1] is 32%; in assay [2], 55.3%; in assay [3], 63.3%; in assay [4], 72.8%; in [5] it was 66.8%; in [6], 48.4%. Moreover, the growth in assay [7] was 67.6%; in assay [8] it was 55.4%; in [9], 82.6%; in assay [10], 80.7%; in [11] it was 8.92% (active); in [12], 36.3%. Also, the growth in [13] was 43.1%; in assay [14] it was 35.4%; in [15], 22.3%; in [16], 15.6%; in assay [17], 73.4%; in assay [18] it was 22.8%.

Turning to `Cc1c(Cl)cccc1C(=O)Nc1nc2c(s1)CN(C(=O)Nc1cccc(C(F)(F)F)c1)CC2`, the growth was 13.5% in assay [1]; 7.93% (active) in [2]; 14.8% in assay [3]; 37% in assay [4]; 28.8% in assay [5]; 34.1% in assay [6]. Moreover, the growth in assay [7] was 22.6%; in assay [8], -11.8% (active); in assay [9], 30.4%; in assay [10] it was -27.2% (active); in [11], 46%; in assay [12], 33.6%. Besides, the growth in assay [13] was -22% (active); in assay [14] it was 33.4%; in assay [15], 12.6%; in [16] it was 13.3%; in [17], 11.7%; in assay [18] it was 14.5%.

With `COc1ccc(Cn2cc(C(=O)N=Nc3c(O)[nH]c4c(Cl)cccc34)nn2)cc1`, the growth is 80.3% in assay [1]; 106% in [2]; 97.4% in assay [3]; 123% in [4]; 104% in assay [5]; 113% in [6]. For the same compound, the growth is 103% in assay [7]; 113% in [8]; 97.5% in assay [9]; 105% in [10]; 100% in [11]; 111% in [12]. Also, the growth is 101% in assay [13]; 99.7% in assay [14]; 84.3% in assay [15]; 91.6% in [16]; 99.3% in assay [17]; 107% in assay [18].

`CC[C@H](Nc1nc(N)nc(C)c1C#N)c1nc2cccc(NCCCCCC(=O)NO)c2c(=O)n1-c1ccccc1`: the growth was 67.9% in [1]; 62% in assay [2]; 68.5% in assay [3]; 44.2% in assay [4]; 76.1% in assay [5]; 53.1% in assay [6]. Also, the growth in [7] was 9.52% (active); in assay [8], 40.8%; in assay [9] it was 13.2%; in assay [10], 96.2%; in assay [11] it was 1.28% (active); in assay [12] it was 39.4%. The growth is 64.1% in [13]; 68.3% in [14]; 31.5% in assay [15]; 71.3% in assay [16]; 87% in [17]; 80.3% in assay [18].

In the case of `COc1cc2oc(-c3cccc(NC(=O)c4ccc5c(c4)OCO5)c3)cc(=O)c2c(OC)c1OC`, the growth was 11.5% in assay [1]; -53.7% (active) in assay [2]; 46.3% in assay [3]; 93.9% in assay [4]; 58.1% in [5]; 98.1% in [6]. Besides, the growth in [7] is 47%; in [8] it was 53%; in [9], 45.2%; in [10], 57.6%; in assay [11], 26.3%; in assay [12], 41.4%. For the same compound, the growth in assay [13] is 53.3%; in assay [14], 64%; in [15] it was 43.6%; in assay [16] it was 35.5%; in assay [17] it was 53.1%; in assay [18], 51.3%.

As to `C=CCCC(=O)N1C=CC(=O)[C@H](O)[C@@H]1/C=C/c1ccccc1`, the growth in assay [1] was 43.8% [100 µM]; in assay [2], 54.2% [100 µM]; in assay [3], 37% [100 µM]; in assay [4], 62.2% [100 µM]; in assay [5] it was 55.4% [100 µM]; in assay [6], 39.2% [100 µM]. Also, the growth in [7] was 51% [100 µM]; in assay [8], 30.3% [100 µM]; in assay [9], 87.6% [100 µM]; in [10], 19.8% [100 µM]; in [11], 39.7% [100 µM]; in assay [12], 59.6% [100 µM]. Also, the growth in assay [13] was 59.6% [100 µM]; in assay [14], 40.6% [100 µM]; in [15], 19.3% [100 µM]; in assay [16], 18.5% [100 µM]; in [17], 42.5% [100 µM]; in assay [18], 33.3% [100 µM].
